DAX1 inh-1: DAX1 (NR0B1) inhibition, primary screen; HEK293T StAR-luciferase reporter, SF-1/DAX-1 repression relief; inhibition, % at 6.8 µM; hit rate 1.1% among 370,000; AID 652010;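 active means inhibition above the mean over all tested compounds plus 3 SD, cut at about 3.6% in these data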;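 further: 0% = DAX-1 cells with DMSO and 100% = cells lacking DAX-1 with DMSO; higher inhibition means more luminescence from relief of DAX-1 repression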
ssDAF12 agonist: S. stercoralis DAF-12 activation, primary screen | activation, % at 6.8 µM | hit rate 1% among 370,000 | HEK293 ssDAF-12/GRIP1 lit1-tk-luc reporter, luminescence; % of 3 µM dafachronic acid response;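 active means activation above the mean over all tested compounds plus 3 SD, cut at about 0.9% in these data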;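 further: 0% = DMSO-only wells and 100% = 3 µM delta7-dafachronic acid wells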
hcDAF12 agonist: activators of H. contortus DAF-12 nuclear receptor | HEK293 hcDAF-12 lit1-tk-luc reporter, luminescence; 0% DMSO, 100% Δ7-dafachronic acid | activation, % at 6.8 µM | hit rate 1.4% among 370,000 | AID 652067;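 active means activation above the mean of all tested compounds plus 3 SD, cut at about 5.5% in these data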;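 further: 100% = response to 3 µM Δ7-dafachronic acid high control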
PolyA inh: yeast polyadenylation inhibition | S. cerevisiae SKY197-pL101 polyadenylation reporter, beta-gal luminescence; efflux-impaired pdr1/pdr3 knockout yeast; score 100 = 6 SD above DMSO | activity score, % at 12 µM | hit rate 0.02% among 300,000 | AID 1875;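 active means lowest replicate activity score at least 50, where 100 means six control SD above control mean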;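 further: yeast exposed to compound for 9 h at 30 °C; higher score means more reporter readthrough which indicates perturbed polyadenylation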
hgDAF12 agonist: activates the H. glycines DAF-12 receptor ligand-binding domain | hit rate 1.8% among 370,000 | activation, % at 6.8 µM | HEK293 GAL4-hgDAF12 UAS-luciferase reporter, agonist luminescence; normalized to butyrate control;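 active means activation above a cutoff set at the mean of all screened compounds plus 3 SD, cut at about 10% in these data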;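 further: 0% = DMSO wells and 100% = sodium butyrate wells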
DAX1 inh-2: inhibits human nuclear receptor DAX1 | inhibition, % at 6.75 µM | AID 504766 | HEK293 Gal4-DAX1 luciferase reporter, luminescence | P51843 | hit rate 0.99% among 340,000;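 active means inhibition above the mean over all tested compounds plus 3 SD, cut at about 4.2% in these data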;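 further: 0% = DAX1-transfected cells with DMSO and 100% = empty-vector control cells with DMSO; inhibition shows as a rise in luminescence from relieved DAX1 repression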
Target sequence (P51843 207-470 limits assumed): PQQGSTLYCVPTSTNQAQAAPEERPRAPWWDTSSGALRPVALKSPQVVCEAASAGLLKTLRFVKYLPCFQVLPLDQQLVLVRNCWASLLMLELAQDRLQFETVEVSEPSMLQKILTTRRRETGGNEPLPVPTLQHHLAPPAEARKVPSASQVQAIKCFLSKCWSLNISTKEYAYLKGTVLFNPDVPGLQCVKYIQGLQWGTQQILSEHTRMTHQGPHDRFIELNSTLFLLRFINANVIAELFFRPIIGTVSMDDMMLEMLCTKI
LXRb hcDAF ctr: LXR-beta agonism as hcDAF-12 counter-screen; HEK293 Gal4-LXR tk-luc reporter, luminescence, 24 h; normalized: DMSO 0%, positive control 100%; 3,400 tested, under 10 active; shares compounds with hcDAF12 agonist; activation, % at 6.8 µM;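 active means mean percent activation of the reporter above a cutoff set as the average over tested compounds plus their standard deviation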
Target sequence (P55055 whole entry, looked up, the tested form may be a part): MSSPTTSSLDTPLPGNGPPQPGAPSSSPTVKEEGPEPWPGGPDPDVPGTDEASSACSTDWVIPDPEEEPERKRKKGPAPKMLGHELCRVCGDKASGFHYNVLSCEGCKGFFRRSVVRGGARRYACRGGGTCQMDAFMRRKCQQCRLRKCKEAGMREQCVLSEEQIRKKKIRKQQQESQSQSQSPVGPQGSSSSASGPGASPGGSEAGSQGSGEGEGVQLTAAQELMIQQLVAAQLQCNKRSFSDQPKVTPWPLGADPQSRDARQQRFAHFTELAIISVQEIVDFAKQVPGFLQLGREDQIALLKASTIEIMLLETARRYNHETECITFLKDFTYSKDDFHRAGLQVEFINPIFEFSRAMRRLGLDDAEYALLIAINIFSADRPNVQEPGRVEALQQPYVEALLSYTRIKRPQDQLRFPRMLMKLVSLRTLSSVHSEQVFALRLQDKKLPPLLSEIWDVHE
hcDAF12 conf: confirmation of H. contortus DAF-12 agonists; shares compounds with hcDAF12 agonist; HEK293 hcDAF-12 lit1-tk-luc reporter, luminescence; % of Δ7-dafachronic acid response; activation, % at 6.8 µM; hit rate 61% among 3,400;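 active means mean activation across triplicate tests above the threshold derived from the earlier primary screen, cut at about 5.5% in these data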;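 further: 0% = DMSO only wells and 100% = 3 µM Δ7-dafachronic acid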
* marks the source's active call; other numbers are inactive results. The list is not random: actives were taken first. Their share in the collection is about 4.1%.

`CC(C)CNC(=S)NC1CC2CCC(C1)N2Cc1ccccc1` (centres undefined) gave DAX1 inh-1 0.8, ssDAF12 agonist -1.0, hcDAF12 agonist 6.8*, PolyA inh -7.2, hgDAF12 agonist 1.7, DAX1 inh-2 -1.5, LXRb hcDAF ctr -0.3 and hcDAF12 conf 1.5.
`Cc1cn2c(=O)c3ncn(C4OC(CO)C(O)C4O)c3n(C)c2n1` (centres undefined) gave DAX1 inh-1 0.1, ssDAF12 agonist -1.8, hcDAF12 agonist -1.8 and hgDAF12 agonist 0.0.
`Cc1ccc(NC(=O)C2Oc3ccccc3OC2C)cc1` (centres undefined) gave DAX1 inh-1 0.0, ssDAF12 agonist 0.4, hcDAF12 agonist 9.1*, PolyA inh 9.7, hgDAF12 agonist 2.1, DAX1 inh-2 0.3, LXRb hcDAF ctr -0.1 and hcDAF12 conf 6.9*.
`O=C1NCCCC1C(=O)N/N=C/c1ccccc1O` (centres undefined) gave DAX1 inh-1 0.1, ssDAF12 agonist 0.1, hcDAF12 agonist 7.5*, PolyA inh 13.5, hgDAF12 agonist 2.1, DAX1 inh-2 2.7, LXRb hcDAF ctr -0.2 and hcDAF12 conf 1.6.
`Cc1ccc(CSc2ccc(-c3ccco3)nn2)cc1` gave DAX1 inh-1 1.1, ssDAF12 agonist -0.3, hcDAF12 agonist 4.8, PolyA inh -8.4, hgDAF12 agonist 9.5 and DAX1 inh-2 0.1.
`CCN(CC)CCn1c(NC(=O)c2ccc(C)cc2)nc2ccccc21` gave DAX1 inh-1 0.7, ssDAF12 agonist 1.0*, hcDAF12 agonist 10.7*, PolyA inh -7.1, hgDAF12 agonist 10.3, DAX1 inh-2 3.2, LXRb hcDAF ctr 0.0 and hcDAF12 conf 5.4.
`CC1Cn2c(nnc2-c2ccc(F)cc2)S1` (centres undefined) gave DAX1 inh-1 1.8, ssDAF12 agonist 1.0*, hcDAF12 agonist 6.9*, PolyA inh 7.1, hgDAF12 agonist 0.2, DAX1 inh-2 1.1, LXRb hcDAF ctr -0.1 and hcDAF12 conf 1.6.
`O=Cc1ccc(OCC(=O)N2CCc3ccccc32)c(Br)c1` gave DAX1 inh-1 2.1, ssDAF12 agonist -0.3, hcDAF12 agonist 2.2, hgDAF12 agonist 6.8 and DAX1 inh-2 0.3.
O=C(Nc1ccc(N2CCOCC2)cc1N1CCOCC1)c1cccc([N+](=O)[O-])c1 was read as DAX1 inh-1 -0.3, ssDAF12 agonist -1.2, hcDAF12 agonist -1.9, PolyA inh 31.8, hgDAF12 agonist 1.1 and DAX1 inh-2 0.4.
For O=C(Nc1ccccc1)c1cn(CCBr)cn1 the results were DAX1 inh-1 1.8, ssDAF12 agonist 1.3*, hcDAF12 agonist 6.8*, PolyA inh -5.7, hgDAF12 agonist 8.9, DAX1 inh-2 3.1, LXRb hcDAF ctr 1.2 and hcDAF12 conf 5.4.
Screening C=CCc1ccccc1OCC(O)CNC1CCCC1 (centres undefined) returned DAX1 inh-1 0.3, ssDAF12 agonist -0.7, hcDAF12 agonist 7.2*, PolyA inh 27.1, hgDAF12 agonist -2.8, DAX1 inh-2 0.1, LXRb hcDAF ctr -0.3 and hcDAF12 conf 0.1.
CC(=O)Nc1cccc(NC(=S)Nc2cccc3ccccc23)c1 was read as DAX1 inh-1 0.0, ssDAF12 agonist 0.9*, hcDAF12 agonist 7.6*, PolyA inh -14.1, hgDAF12 agonist 4.9, DAX1 inh-2 0.3, LXRb hcDAF ctr -0.1 and hcDAF12 conf 2.0.
Cc1cc(Br)cn2c(Cc3ccsc3)c(-c3ccccc3)nc12 was read as DAX1 inh-1 0.7, ssDAF12 agonist -0.4, hcDAF12 agonist -0.4 and hgDAF12 agonist 1.1.
For CC(C)(C)c1ccc(C(=O)NCCc2ccccc2)cc1 the results were DAX1 inh-1 2.6, ssDAF12 agonist 0.7, hcDAF12 agonist 6.6*, PolyA inh 21.1, hgDAF12 agonist 11.4*, DAX1 inh-2 -1.0, LXRb hcDAF ctr 2.1 and hcDAF12 conf 11.7*.
Screening O=C(Nc1nccc(-c2cccs2)n1)c1cccs1 returned DAX1 inh-1 0.3, ssDAF12 agonist 0.5, hcDAF12 agonist 7.1*, PolyA inh -4.0, hgDAF12 agonist 6.6, DAX1 inh-2 2.6, LXRb hcDAF ctr 0.3 and hcDAF12 conf 6.8*.
For Cc1ccc(-c2nc3ccccc3s2)cc1NC(=O)c1ccc2c(c1)OCO2 the results were DAX1 inh-1 -0.1, ssDAF12 agonist -0.5, hcDAF12 agonist -1.6, PolyA inh 21.0, hgDAF12 agonist -1.8 and DAX1 inh-2 0.0.
`Clc1ccc2oc(-c3ccccn3)nc2c1` gave DAX1 inh-1 2.0, ssDAF12 agonist 1.8*, hcDAF12 agonist 7.6*, PolyA inh -15.4, hgDAF12 agonist 10.2, DAX1 inh-2 2.0, LXRb hcDAF ctr 1.2 and hcDAF12 conf 9.0*.
For COc1ccc2nc(NC(=O)c3ccc(NC(=O)C4CCCO4)cc3)sc2c1 (centres undefined) the results were DAX1 inh-1 -0.7, ssDAF12 agonist -0.4, hcDAF12 agonist -1.3, PolyA inh -17.5, hgDAF12 agonist 0.4 and DAX1 inh-2 0.4.
Screening CCc1ccc(NS(=O)(=O)c2ccc3[nH]cc(C(=O)N4CCc5ccccc54)c(=O)c3c2)cc1 returned DAX1 inh-1 2.7, ssDAF12 agonist 1.2*, hcDAF12 agonist 7.3*, PolyA inh 11.2, hgDAF12 agonist 10.3, DAX1 inh-2 1.7, LXRb hcDAF ctr 0.5 and hcDAF12 conf 5.7*.
`Nc1ccc2nc(-c3ccc(Cl)cc3)[nH]c2c1` gave DAX1 inh-1 2.0, ssDAF12 agonist -0.2, hcDAF12 agonist 7.0*, PolyA inh -4.0, hgDAF12 agonist 3.6, DAX1 inh-2 1.8, LXRb hcDAF ctr 0.8 and hcDAF12 conf 3.8.
`COc1ccc(CCNC(=O)c2ccc3ccccc3n2)cc1` gave DAX1 inh-1 -0.1, ssDAF12 agonist -0.1, hcDAF12 agonist 7.2*, PolyA inh -28.6, hgDAF12 agonist 11.2*, DAX1 inh-2 0.4, LXRb hcDAF ctr 0.0 and hcDAF12 conf 4.5.
For Cn1c(NCc2c(O)ccc3ccccc23)nc2ccccc21 the results were DAX1 inh-1 0.4, ssDAF12 agonist -1.1, hcDAF12 agonist 0.4, PolyA inh 10.7, hgDAF12 agonist 1.5 and DAX1 inh-2 -1.0.
CC(C)(C)OC(=O)N1CCC2CCN(S(C)(=O)=O)CC21 (centres undefined) was read as DAX1 inh-1 -0.8, ssDAF12 agonist -0.7, hcDAF12 agonist -0.2 and hgDAF12 agonist 1.8.
